DUX4 txn inh – inhibitors of DUX4-driven ZSCAN4 reporter expression, primary screen, 293T cells, Gaussia and Italica luciferase; 293T-iDUX4 ZSCAN4-Gaussia luciferase reporter, 24 h; stronger effect = lower value; activity change, negative = inhibition, % (no concentration beside the values); 37,000 tested, 0.8% active;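 active = mean inhibition of at least 10% in the main channel, exceeding the control channel by a set limit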;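 also: 0% = median of neutral control wells and -100% = median of positive control wells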
* marks the source's active call; other numbers are inactive results; ! = repeats disagree. The sample as a whole holds a higher share of hits than the screen did.

SMILES | DUX4 txn inh
C[C@@H]1CN([C@@H](C)CO)C(=O)c2c(c3ccccc3n2C)-c2ccccc2CO[C@@H]1CN(C)S(=O)(=O)c1cccc(C#N)c1 | -24.5*
CCCc1cn(CC[C@@H]2CC[C@H](NC(=O)C3CCOCC3)[C@H](CO)O2)nn1 | -3.7
COc1ccc2c3c([nH]c2c1)[C@H](CO)N(CC1CC1)CC31CN(C(=O)NC2CCCC2)C1 | 6.2
CCC(=O)N1CC2(C1)CN(Cc1ccc(OC)cc1)[C@H](CO)c1[nH]c3cc(OC)ccc3c12 | 2.0
COc1ccc2c3c([nH]c2c1)[C@H](CO)N(C(=O)Nc1ccccc1F)CC31CCN(C(=O)C2CC2)CC1 | -0.3
N#Cc1cccc(-c2ccc([C@H]3[C@H]4CN(S(=O)(=O)c5ccccc5)CCCCN4[C@H]3CO)cc2)c1 | 2.6
O=C(Cc1ccccc1)N1CC(=O)N2[C@@H](CO)[C@H](c3ccc(C#CCc4ccccc4)cc3)[C@@H]2C1 | -0.2
CCC(=O)N1C[C@H](C)[C@H](OC)CN(C)C(=O)c2cc(NC(=O)NC3CCCC3)ccc2OC[C@@H]1C | 4.1
O=S(=O)(c1ccccc1)N1C[C@@H]2N[C@H](C1)C2c1ccc(-c2cccnc2)cc1 (some centres not stated) | -12.6*!
Cc1noc(C)c1S(=O)(=O)Nc1ccc2c(c1)C(=O)N([C@H](C)CO)C[C@H](C)[C@H](CN(C)C(=O)CCC(F)(F)F)OCCCC[C@@H](C)O2 | -3.3
CCCNC(=O)N1CC2(C1)CN(Cc1ccccc1)[C@H](CO)c1[nH]c3cc(OC)ccc3c12 | -8.4
COc1ccc2c3c([nH]c2c1)[C@H](CO)N(Cc1ccccc1F)CC31CN(S(C)(=O)=O)C1 | -44.7*
O=S(=O)(c1ccc(-c2ccccc2)cc1)N1[C@@H]2CNC[C@H]1C2c1ccc(-c2ccccc2)cc1 (some centres not stated) | 8.9
C[C@H](O)C#Cc1ccc([C@H]2[C@H]3CN(S(=O)(=O)c4ccccc4)CCCCN3[C@H]2CO)cc1 | 1.9
Fc1ccc(-c2ccc(C3[C@@H]4CN(Cc5cccc(F)c5)C[C@H]3N4)cc2)cc1 (some centres not stated) | -36.0*!
CO[C@H]1CN(C)C(=O)c2cc(NC(=O)c3ccc4c(c3)OCO4)ccc2OC[C@@H](C)NC[C@@H]1C | -5.5
O=C(C[C@H]1C[C@H]2c3cc(NC(=O)Cc4ccncc4)ccc3O[C@H]2[C@@H](CO)O1)NCCc1ccccc1 | -8.0
COc1cccc(S(=O)(=O)Nc2ccc3c(c2)C(=O)N(C)C[C@@H](OC)[C@H](C)CN(Cc2ccccc2F)[C@H](C)CO3)c1 | -25.9*
COc1cccc(S(=O)(=O)N2[C@@H]3CNC[C@H]2C3c2ccc(-c3ccccc3F)cc2)c1 (some centres not stated) | 3.4
C/C=C/c1ccc(C2[C@@H]3CN(Cc4cccc(OC)c4)C[C@H]2N3)cc1 (some centres not stated) | -5.0
Cc1ccccc1S(=O)(=O)N1CCCCN2[C@H](C1)[C@@H](c1ccc(-c3cccc(F)c3)cc1)[C@@H]2CO | 7.5
CO[C@H](CN(C)C(=O)c1ccccc1F)[C@@H](C)CN([C@@H](C)CO)S(=O)(=O)c1ccc(Cl)cc1 | 7.7
C[C@H](CO)N1C[C@H](C)[C@@H](CN(C)S(C)(=O)=O)Oc2ccc(NC(=O)Cc3ccccc3)cc2C1=O | -0.9
C[C@@H]1CN([C@H](C)CO)C(=O)c2c(c3ccccc3n2C)-c2ccccc2CO[C@H]1CN(C)Cc1cccc2c1OCCCO2 | -31.8*
C[C@H](CO)N1C[C@H](C)[C@H](CN(C)Cc2ccccc2O)OCc2cn(nn2)CCCC1=O | 6.2
SMILES | DUX4 txn inh
CO[C@H]1CC[C@H]2CCN(C)C(=O)[C@H](C)[C@@H](OC)CN(C)C(=O)c3cc(C#N)ccc3OC[C@H]1O2 | 1.4
O=C(C[C@H]1CC[C@@H]2[C@H](COC[C@H](O)CN2Cc2ccc(F)cc2)O1)NCc1ccncn1 | -4.7
Cc1ccc(-c2ccc(C3[C@@H]4CN(Cc5ccccc5)C[C@H]3N4)cc2)cc1 (some centres not stated) | 5.9
Cc1ccccc1-c1ccc(C2[C@@H]3CN(C(=O)c4cnccn4)C[C@H]2N3)cc1 (some centres not stated) | 3.9
COc1ccc2c3c([nH]c2c1)[C@@H](CO)N(C(=O)c1ccc(F)cc1)CC31CN(C(=O)CC2CC2)C1 | 4.4
C[C@H](NC(=O)[C@H]1[C@H](CO)[C@H]2Cn3c(ccc(C4=CCCC4)c3=O)[C@@H]1N2C(=O)C1CC1)c1ccccc1 | 1.7
CC(=O)N(C)C[C@@H]1OCc2ccccc2-c2c(n(C)c3ccccc23)C(=O)N([C@@H](C)CO)C[C@H]1C | 17.2
COc1cccc(S(=O)(=O)N(C)C[C@@H]2OCc3cn(nn3)CCCC(=O)N([C@H](C)CO)C[C@@H]2C)c1 | -3.1
COc1ccccc1-c1ccc(C2[C@@H]3CN(S(=O)(=O)c4ccc(C)cc4)C[C@H]2N3)cc1 (some centres not stated) | -33.7*!
C[C@H]1CN([C@@H](C)CO)C(=O)c2c(c3ccccc3n2C)-c2ccccc2CO[C@@H]1CN(C)C(=O)c1ccc(F)cc1 | -32.2*
O=C(Cc1ccccc1)N1CC(=O)N2[C@H](CO)[C@@H](c3ccc(C#CCc4ccccc4)cc3)[C@@H]2C1 | -33.3*
C/C=C/c1cccc(-c2nc(C(=O)N3CCN(C)CC3)cc3c2[C@H](CCO)N(C(=O)NC(C)C)C3)c1 | -2.6
O=C(C[C@@H]1C[C@@H]2c3cc(NC(=O)Cc4ccncc4)ccc3O[C@@H]2[C@@H](CO)O1)NCCc1ccccc1 | 2.9
N#Cc1cccc(-c2ccc3c(c2)[C@@H]2[C@@H](CCN2S(=O)(=O)c2ccccc2)[C@@H](CO)N3)c1 | -4.5
O=C(c1ccncc1)N1CC2(C1)[C@H](c1ccccc1)[C@H](CO)N2Cc1ccccn1 | -1.5
Cc1cccc(-c2ccc(C3[C@@H]4CNC[C@H]3N4)cc2)c1 (some centres not stated) | -3.2
COCC(=O)N1CC[C@@H]2[C@H]1c1cc(C#Cc3ccccc3)ccc1N[C@@H]2CO | -2.4
COCC(=O)N1CC2(C1)CN(Cc1ccccc1Cl)[C@H](CO)c1[nH]c3cc(OC)ccc3c12 | -4.8
CCCC(=O)N1CC2(CCN(C(=O)CC3CC3)CC2)c2c(n(C)c3cc(OC)ccc23)[C@@H]1CO | 14.5
C[C@@H]1CN([C@H](C)CO)C(=O)c2c(c3ccccc3n2C)-c2ccccc2CO[C@@H]1CN(C)S(C)(=O)=O | 17.3
CO[C@@H]1CN(C)C(=O)c2ccc(NC(=O)NC(C)C)cc2OC[C@@H](C)N(Cc2ccccn2)C[C@H]1C | 0.7
COc1ccc2c3c([nH]c2c1)[C@H](CO)N(CC1CC1)CC31CN(C(=O)c2ccccc2)C1 | -24.1*
C[C@@H]1CCCCO[C@H](CN(C)C(=O)Cc2ccccc2)[C@H](C)CN([C@H](C)CO)C(=O)c2cc(NS(C)(=O)=O)ccc2O1 | 3.1
COCC(=O)Nc1ccc2c(c1)OC[C@H](C)N(C(=O)CC1CC1)C[C@H](C)[C@@H](OC)CN(C)C2=O | 0.9
O=C(Nc1ccc(F)cc1)N1CCCCN2[C@H](C1)[C@H](c1ccc(C#CC3CC3)cc1)[C@@H]2CO | 24.3
COc1ccc2c3c(n(C)c2c1)[C@@H](CO)N(C(=O)Nc1ccc(F)cc1)CC31CCN(CC2CCOCC2)CC1 | 15.1
COc1ccc(S(=O)(=O)N2[C@@H]3CNC[C@H]2C3c2ccc(-c3cccc(OC)c3)cc2)cc1 (some centres not stated) | 10.5
C[C@@H]1CN([C@H](C)CO)C(=O)c2c(c3ccccc3n2C)-c2ccccc2CO[C@H]1CN(C)Cc1cccc(O)c1 | 4.3
